Data: PubChem BioAssay (NCI)
The panel holds about 83,000 compounds, 20% with a hit somewhere; the sample as a whole holds those more often.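 Cells were grown in 96-well plates and exposed to the test compound at a single concentration for 48 hours; results are reported as percent growth, with values below 10 considered active.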 Active and inactive are the calls of the source.

What follows are compounds tested on T-47D breast (assay: NCI-60 one-dose screen, 48 h (100 = growth as untreated, 0 = no growth, -100 = all killed)). Settings: 10 µM.

| SMILES | growth |
| --- | --- |
| CCN1CCN(Cc2ccc(C(=O)Nc3cccc(-c4cn(-c5ccc6oc(=O)ccc6c5)nn4)c3)cc2C(F)(F)F)CC1 | 82.9% (inactive) |
| COc1cc2oc(-c3cccc(C(=O)Nc4ccc(Cl)cc4)c3)cc(=O)c2c(OCCNC(=O)CNC(=O)OC(C)(C)C)c1OC | 59% (inactive) |
| O=C(NO)c1ccc(CN2CCN(c3nc(-c4ccccc4)c4ccccc4n3)CC2)cc1 | 8.88% (active) |
| COC[C@@H](CC(C)C)N=C1NC(=O)/C(=C/c2ccc3ncsc3c2)N1 | -7.77% (active) |
| O=C(/C=C/Nc1ccc(F)cc1F)c1ccc2c(c1)Nc1ccccc1S2 | 80.1% (inactive) |
| COc1ccc(-c2cc(C(=O)N=Nc3c(O)[nH]c4ccc(F)cc34)c3ccccc3n2)cc1 | 75.9% (inactive) |
| COc1cc(C2CC(c3ccccc3)=Nc3c(N)nc(N)nc3N2)ccc1Oc1nc(Nc2ccc(F)cc2)nc(N(C)C)n1 (centres undefined) | 54.4% (inactive) |
| COc1ccc(-c2cc(C(=O)N=Nc3c(O)[nH]c4ccccc34)c3ccccc3n2)cc1 | 12.1% (inactive) |
| Cc1ccc(CSc2nc(Cl)c(C#N)c(-c3ccc(F)cc3)n2)cc1 | 31.3% (inactive) |
| O=C(Nc1ccc(I)cc1)Nc1nc2ccc([N+](=O)[O-])cc2s1 | -85.9% (active) |
| O=C(Nc1nc2ccccc2s1)c1ccc(Br)cc1 | 44.1% (inactive) |
| O=c1oc2ccccc2cc1-c1csc(N=Nc2c(O)[nH]c3ccc(Br)cc23)n1 | 89.1% (inactive) |
| COc1cccc(-c2ccc(/C=N/NC(=O)c3[nH]c4ccc(Br)cc4c3-c3ccccc3)o2)c1 | 54.7% (inactive) |
| COc1ccc(-c2cc(-c3cc(C(=O)c4ccc(Br)cc4)n4ccc(C)cc34)nc(N)c2C#N)cc1 | 82.8% (inactive) |
| CC1(C)[C@@H](NCO)CC[C@]2(C)[C@H]3C(=O)C=C4[C@@H]5C[C@](C)(CO)CC[C@]5(C)CC[C@@]4(C)[C@]3(C)CC[C@@H]12 | 63.9% (inactive) |
| CO[C@@H]1CSS[C@H]1Cn1nc(-c2ccc(Oc3ccccc3)cc2)c2c(N)ncnc21 | 17.8% (inactive) |
| CC(=O)Nc1ccc(-c2cn(-c3cccc(C(=O)Nc4ccc(F)c(C(F)(F)F)c4)c3)nn2)cn1 | 88.2% (inactive) |

| SMILES | growth |
| --- | --- |
| CC1(c2ccccc2)NC(=O)N(CC(=O)Nc2ccc(C(=O)/C=C/c3ccccc3)cc2)C1=O (centres undefined) | 18.3% (inactive) |
| CN(C(=O)c1ccc(C(C)(C)C)cc1)c1sc2c(c1C#N)CCC(=O)C2 | -40.3% (active) |
| Nc1nc(-c2ccccc2)cs1 | 16.3% (inactive) |
| CN1C(=O)N(C)C2SC(N/N=C/c3cccs3)=NC21 (centres undefined) | 21.7% (inactive) |
| O=C(CSc1nnc(-c2c[nH]c3ccccc23)n1-c1ccccc1)c1ccccc1 | 83.5% (inactive) |
| Nc1nc2c(F)c(F)c(F)c(F)c2s1 | 91.3% (inactive) |
| CC1=C(c2cc(-c3ccc(Cl)cc3)c(C#N)c(N)n2)C(c2ccccc2)NC(=S)N1 (centres undefined) | 54.5% (inactive) |
| Cc1noc2c(Cc3ccc([N+](=O)[O-])cc3)nn(CC(=O)N/N=C/c3ccc(Cl)cc3)c(=O)c12 | 43.8% (inactive) |
| CN1CCN(Cc2ccc(C(=O)Nc3cccc(Nc4ccc5cc(O)ccc5n4)c3)cc2C(F)(F)F)CC1 | -11.7% (active) |
| CN1CCN(c2ccc(C(=O)/C=C/c3ccc(OC(F)F)cc3)cc2)CC1 | 55% (inactive) |
| CN1CCN(Cc2ccc(NC(=O)c3cncc(C#Cc4cnc5ccc(N[C@H]6CCOC6)nn45)c3)cc2C(F)(F)F)CC1 | -64.7% (active) |
| C/C(=N\NC(N)=S)c1ccc(Nc2nc(SC(C)C)nc(-c3ccccc3)c2C#N)cc1 | 57.3% (inactive) |
| COc1ccc2[nH]c(=O)c(CSc3ccc(Nc4nccc(-c5ccc(Cl)cc5)n4)cc3)cc2c1 | 78.6% (inactive) |
| CCOc1ccc(/C=N/NC(=O)Cn2nc(Cc3ccc([N+](=O)[O-])cc3)c3onc(C)c3c2=O)cc1 | 8.58% (active) |
| Brc1ccc(/C=C/c2n(Cc3ccc4ccccc4c3)c3ccccc3[n+]2Cc2ccc3ccccc3c2)cc1 | -58.1% (active) |
| COc1ccc(C2N(c3ccc(Br)cc3)N=C(C(C)=O)N2[C@H]2[C@H](OC(C)=O)O[C@H](COC(C)=O)[C@@H](OC(C)=O)[C@@H]2OC(C)=O)cc1 (some centres undefined) | 52.8% (inactive) |
| CCN1CCN(c2ccc(NC(=O)Nc3ccc(-c4cc(C(=O)NC(C)C)c5ncccc5n4)cc3)cc2C(F)(F)F)CC1 | -66.5% (active) |
